Experimental data: PubChem BioAssay (EPA / NIEHS)
Results filed as inconclusive are left out. Active and inactive are the calls of the source. The calls were made as follows: active = hit-call score of the fitted dose curve at least 0.9, where 1 is the maximum; inconclusive = response in the unintended direction; inactive = score below 0.9.

Molecular target: human RAR-related Orphan Receptor gamma (RORg), RORC (gene 6097) (UniProt P51449)
Test: ATG_RORg_TRANS: Attagene TRANS-FACTORIAL HepG2 Assay for human RAR-related Orphan Receptor gamma (RORg) (AID 2283011)
Summary of the method: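 Chimeric RORg-Gal4 transactivation in transfected HepG2; 24 h exposure; RT-PCR/capillary electrophoresis readout of reporter mRNA, DMSO baseline.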

Sequence of human RAR-related Orphan Receptor gamma (RORg), RORC (gene 6097) (P51449 whole entry, looked up): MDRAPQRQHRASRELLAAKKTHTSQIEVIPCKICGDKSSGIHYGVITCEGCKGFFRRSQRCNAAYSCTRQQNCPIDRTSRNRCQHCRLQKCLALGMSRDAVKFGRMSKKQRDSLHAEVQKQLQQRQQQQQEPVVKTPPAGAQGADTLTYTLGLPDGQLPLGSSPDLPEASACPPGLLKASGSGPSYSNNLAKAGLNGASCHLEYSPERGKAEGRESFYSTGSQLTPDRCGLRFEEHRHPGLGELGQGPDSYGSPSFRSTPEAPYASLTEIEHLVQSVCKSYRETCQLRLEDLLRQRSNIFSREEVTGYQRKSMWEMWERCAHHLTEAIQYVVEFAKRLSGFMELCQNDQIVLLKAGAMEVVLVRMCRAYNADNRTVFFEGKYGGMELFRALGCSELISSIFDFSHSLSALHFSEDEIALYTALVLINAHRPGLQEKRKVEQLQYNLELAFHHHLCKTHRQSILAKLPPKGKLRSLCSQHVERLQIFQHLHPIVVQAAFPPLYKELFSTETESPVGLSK

outcome, inactive:
O=C(F)C(F)(F)C(F)(F)C(F)(F)C(=O)F
COCC1CCC(CO)CC1 (stereo not given)
NS(=O)(=O)O
COC(=O)CC(C(C)=O)C(=O)OC (stereo not given)
CCC1CO1 (stereo not given)
CCO[Si](CCC1CCC2OC2C1)(OCC)OCC (stereo not given)
O=c1cc(-c2ccccc2)oc2ccc3ccccc3c12
CCCCCCCCC1CCC(=O)O1 (stereo not given)
CC(C)CCOCCC(C)C
Oc1cccc2c(O)cccc12
CCCCc1ccc2ccccc2c1S(=O)(=O)O
CCOCCOCC
CC(C)c1c(C(=O)Nc2ccccc2)c(-c2ccccc2)c(-c2ccc(F)cc2)n1CC[C@@H](O)C[C@@H](O)CC(=O)O
Cc1cc(C(=C2C=CC(=Nc3ccc(S(=O)(=O)O)cc3)C=C2)c2ccc(Nc3ccc(S(=O)(=O)O)cc3)cc2)cc(S(=O)(=O)O)c1N
O=C1C=CC(=O)N1c1cccc(N2C(=O)C=CC2=O)c1
FC(F)=C(F)C(F)(F)C(F)(F)C(F)(F)C(F)F
CCC(=O)O
O=C(Nc1ccc(Cl)c(Cl)c1)c1cc(Cl)cc(Cl)c1O
CCCCCCC(C)(C)C(=O)O

Molecular target: Retinoic acid receptor RXR-alpha (Homo sapiens) (UniProt P19793)
Test: ATG_RXRa_TRANS: Attagene TRANS-FACTORIAL HepG2 Assay for human Retinoid X Receptor alpha (RXRa) (AID 2283012)
Summary of the method: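 TRANS format reporting activity of exogenous RXRa-Gal4 chimera in transiently transfected HepG2, 24 h exposure. Reporter transcripts quantified by RT-PCR with capillary electrophoresis, with gain of signal scored relative to DMSO.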

Sequence of Retinoic acid receptor RXR-alpha (Homo sapiens) (P19793 whole entry, looked up): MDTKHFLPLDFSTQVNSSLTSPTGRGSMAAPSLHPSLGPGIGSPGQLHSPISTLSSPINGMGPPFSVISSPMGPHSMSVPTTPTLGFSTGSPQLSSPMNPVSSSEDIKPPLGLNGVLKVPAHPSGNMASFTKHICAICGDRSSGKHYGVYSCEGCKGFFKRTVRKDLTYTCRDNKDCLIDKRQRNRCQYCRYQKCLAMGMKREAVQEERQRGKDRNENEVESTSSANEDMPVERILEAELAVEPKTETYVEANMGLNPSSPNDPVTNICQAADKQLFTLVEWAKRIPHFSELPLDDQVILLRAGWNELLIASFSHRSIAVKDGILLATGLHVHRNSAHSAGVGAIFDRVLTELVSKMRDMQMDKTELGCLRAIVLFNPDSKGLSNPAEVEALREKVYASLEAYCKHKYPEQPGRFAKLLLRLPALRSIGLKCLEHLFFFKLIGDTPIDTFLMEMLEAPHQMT

outcome, inactive:
O=C(F)C(F)(F)C(F)(F)C(F)(F)C(=O)F
CC1CCC(C(=O)O)CC1 (stereo not given)
O=CC(F)(F)C(F)(F)C(F)(F)F
NS(=O)(=O)O
CC1=CC(=O)c2ccccc2C1=O
O=c1cc(-c2ccccc2)oc2ccc3ccccc3c12
O=S(=O)(O)c1ccccc1
CCCCCC(C)OC(=O)COc1ccc(Cl)c2cccnc12 (stereo not given)
CCc1cccc(CC)c1N(COC)C(=O)CS(=O)(=O)O
CCCCCCCCC1CCC(=O)O1 (stereo not given)
CNNCc1ccc(C(=O)NC(C)C)cc1
CCc1ccccc1O
CC(C)CCOCCC(C)C
CCCCCCCCCCCCOC(=O)c1cc(O)c(O)c(O)c1
O=C(C=C(O)C(F)(F)F)C(F)(F)F
O=CC(F)(F)C(F)(F)C(F)(F)C(F)F
Oc1cccc2c(O)cccc12
Nc1cc(Cl)c(-c2cc(Cl)c(N)cc2Cl)cc1Cl
Cc1cc(=O)oc2cc(O)ccc12
Cc1cc(C(=C2C=CC(=Nc3ccc(S(=O)(=O)O)cc3)C=C2)c2ccc(Nc3ccc(S(=O)(=O)O)cc3)cc2)cc(S(=O)(=O)O)c1N
O=C1C=CC(=O)N1c1cccc(N2C(=O)C=CC2=O)c1
CCCCCCCCCCCC[N+](C)(C)Cc1ccccc1
FC(F)(F)C1(F)C(F)(F)C(F)(F)C(F)(F)C(F)(C(F)(F)F)C1(F)F (stereo not given)
FC(F)=C(F)C(F)(F)C(F)(F)C(F)(F)C(F)F
CCC(=O)O
O=C(Nc1ccc(Cl)c(Cl)c1)c1cc(Cl)cc(Cl)c1O
